Common to all, as to test: NCI-60 one-dose screen, 48 h (100 = growth as untreated, 0 = no growth, -100 = all killed)
What all share (settings): 10 µM

Test [1] has as its system SR leukemia.
Test [2] concerns RPMI-8226 leukemia.
In test [3] the test system is OVCAR-8 ovarian.
Test [4] concerns OVCAR-5 ovarian.
Test [5] relates to OVCAR-4 ovarian.
Test [6] concerns SK-OV-3 ovarian.
Test [7] has as its system IGROV1 ovarian.
The test system of test [8] is OVCAR-3 ovarian.
The test system of test [9] is HS 578T breast.
For test [10], the system named is NCI/ADR-RES ovarian.
Test [11] has as its system T-47D breast.
In test [12] the test system is BT-549 breast.
Test [13] relates to MDA-MB-435 melanoma.
Test [14] deals with SW-620 colon.
The subject of test [15] is MCF7 breast.
The subject of test [16] is HCT-116 colon.
Test [17] deals with HCC-2998 colon.
Test [18] has as its system KM12 colon.

The panel holds about 83,000 compounds, 20% with a hit somewhere; the sample as a whole holds those more often.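 The test compound was applied at a single concentration to cells in 96-well plates for 48 hours, and percent growth was recorded.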 A number with no mark means an inactive call. The source made the active and inactive calls. How the source made its calls: active means growth percent below 10; inactive means the rest.

In the case of `COc1ccc2c(=O)cc(C(Cl)(Cl)Cl)oc2c1`, the growth was -25.6% (active) in [1]; -27.2% (active) in test [2]; -1.14% (active) in test [3]; 16.6% in test [4]; -12.9% (active) in test [5]; 9.34% (active) in test [6]. Moreover, the growth was -7.04% (active) in [7]; -19.7% (active) in test [8]; -13.9% (active) in test [9]; 10.3% in test [10]; 4.96% (active) in [11]; -11.9% (active) in [12]. The growth in test [13] is -81% (active); in [14] it was -2.53% (active); in test [15] it was -9.4% (active); in test [16], 4.23% (active); in test [17], -30% (active).

As to `O=C(c1ccccc1)C(Nc1ccccc1)c1ccccc1` (stereo unspecified), the growth in [1] is 96.2%; in [2], 84.8%; in [3], 87%; in [4], 93.3%; in [5], 92.3%; in test [6], 96.9%. Moreover, the growth in [7] is 75.9%; in [8], 97.1%; in [9], 95.1%; in [10] it was 93.1%; in test [11], 76.5%; in test [12] it was 94.4%. Further, the growth in test [13] was 102%; in [14], 97.6%; in [15], 101%; in test [16], 87.1%; in test [17], 101%; in test [18] it was 93.4%.

In the case of `Cc1ccc2c3c(cccc13)-c1ccccc1C2=O`, the growth in [1] was 94.1%; in [2], 97.8%; in test [3] it was 94.2%; in [4], 113%; in test [5] it was 105%; in test [6], 92.1%. The growth in [7] is 94%; in test [8], 108%; in [9], 94%; in test [10], 99%; in [11], 84.9%; in test [12], 106%. Besides, the growth in test [13] is 98.9%; in test [14], 93%; in test [15], 96.6%; in test [16], 86.4%; in test [17], 89%; in test [18] it was 54.4%.

As for `CCCOCC(O)CNCCN` (stereo unspecified), the growth was 99.2% in [1]; 101% in [2]; 102% in test [3]; 100% in test [4]; 102% in test [5]; 97.4% in [6]. Also, the growth in test [7] was 116%; in test [8], 121%; in test [9], 112%; in test [10], 123%; in test [11], 103%; in [12], 110%. Besides, the growth in test [13] was 98.5%; in [14], 98.9%; in test [15], 97.4%; in test [16] it was 104%; in test [17], 131%; in test [18], 122%.

Consider `COc1ccc(COC(=O)CC(C)C)cc1`, for which the growth in [1] was 97.1%; in test [2], 103%; in [3], 96.1%; in test [4] it was 100%; in [5], 109%; in test [6], 102%. Besides, the growth in test [7] was 106%; in test [8], 105%; in test [9], 104%; in test [10], 98.8%; in test [11], 96.7%; in [12], 100%. The growth in test [13] is 107%; in test [14], 105%; in test [15] it was 99.7%; in test [16] it was 96.3%; in test [17] it was 103%; in test [18] it was 98%.

Take `Cc1ccc(-c2cc(-c3cccc(Nc4ccnc5cc(Cl)ccc45)c3)nc3nc(N)[nH]c(=O)c23)cc1`: the growth in [1] is 48.9%; in [2], 92.8%; in [3], 92.5%; in test [4] it was 108%; in test [5], 111%; in [6] it was 111%. Further, the growth in test [7] was 76.7%; in test [8] it was 92.7%; in [9], 104%; in [10], 100%; in [11], 35%; in test [12] it was 86.4%. Moreover, the growth was 99.8% in [13]; 95.8% in [14]; 72.5% in [15]; 91.3% in test [16]; 91.5% in [17]; 70.5% in [18].

Consider `O=[N+]([O-])c1cc2ncccc2c2ncccc12`, for which the growth in [1] is 74%; in test [2] it was 82.8%; in test [3], 63.3%; in test [4], 98.3%; in test [5], 103%; in [6], 94.4%. In addition, the growth in [7] is 56.3%; in test [8], 84.5%; in test [9] it was 104%; in test [10] it was 75.1%; in test [11], 74.6%; in test [12], 89.6%. Further, the growth in test [13] is 61.9%; in test [14], 85.4%; in [15] it was 60.6%; in test [16], 53.5%; in test [17], 108%; in test [18], 96.3%.

With `O=C1c2cc(Cl)ccc2-c2c(O)cc(Cl)cc21`, the growth in test [1] is 39.3%; in test [2] it was 46.6%; in test [3] it was 58.4%; in [4] it was 101%; in test [5], 66.4%; in test [6], 94.8%. Besides, the growth in test [7] is 74.4%; in [8] it was 80%; in [9] it was 81.5%; in [10] it was 3.18% (active); in [11], 63.9%; in [12] it was 100%. Besides, the growth in test [13] was 106%; in test [14], 82.7%; in [15] it was 77%; in [16], 22.2%; in test [17], 105%; in test [18], 61%.

Take `CC(=O)Nc1ccc2c(c1)C(N1CC3CCC(CC3)C1)c1ccccc1-2` (stereo unspecified): the growth was 0.162% (active) in test [1]; 52.5% in test [2]; 88.3% in test [3]; 95.8% in [4]; 65.9% in test [5]; 91.4% in test [6]. Moreover, the growth in test [7] was 92.9%; in [8], 100%; in test [9], 83.2%; in [10] it was 88.6%; in [11], 66.6%; in test [12], 126%. Besides, the growth in [13] was 99.4%; in [14], 83.8%; in test [15], 96.7%; in test [16], 71.9%; in [17], 99.5%; in test [18], 80.7%.

Source of the values: PubChem BioAssay (NCI).
